Here are results for 28 molecules from ChEMBL document CHEMBL4513216, “Probing the Open Global Health Chemical Diversity Library for Multistage-Active Starting Points for Next-Generation Antimalarials” (ACS Infect Dis, 2020).

The campaign covered roughly 68,000 compounds. About 2,700 (4%) showed an effect of 50% or more. What follows is part of a selection rich in strong results, with near analogues and random picks from the rest.

The assay relates to Plasmodium berghei. Briefly: Screen against P. berghei liver stage (PbLuc), transformed with Luciferase, at 2uM. Type of assay: functional, HepG2. The note with it: tested at 2 uM.
Consider `COc1ccc(-c2ccc(C(=O)O)c(F)c2)c(F)c1`, for which the INHIBITION is 17.01%.
Consider `CNS(=O)(=O)c1cnccc1N1CCN(C(C)C)CC1`, for which the INHIBITION stood at 15.75%.
Next, `O=C(N[C@@H]1CNCCC[C@H]1O)c1ccc(OCCN2CCOCC2)cc1`: 36.99%.
In the case of `NC(=O)CN1CCCN(C(=O)Cc2ccc(F)cc2)CC1`, the INHIBITION is on record as 33.12%.
The figure for `O=C(c1ccncc1F)N1CC2CC1(C(=O)N1CCCC1)C2` is 33.14%.
`COC(=O)c1ccc2ccn(CC3COCCO3)c(=O)c2c1` (stereo not drawn): the INHIBITION came to 21%.
Next, `COc1ccc(NC(C)c2ccc(C#N)cc2)cc1N1CCCC1=O` (stereo not drawn): -50.8%; `CCC1(CC)Cc2ccccc2-c2nc(CN(C)C)nc(O)c21`: 29.02%; `c1ccc(N2CCCC3(CCN(Cc4ccsc4)C3)C2)nc1` (stereo not drawn): 33.14%.
The figure for `CCOCCCNc1ncc(-c2cccc(F)c2)c(-c2nccn2C)n1` is 55.72%; for `Cc1nn(CCC#N)c(C)c1CCC(=O)N(C)Cc1ccsc1` it is 35.84%.
The figure for `c1cc(CN2CCC3(CC2)COC(COCC2CC2)C3)cs1` (stereo not drawn) is -9.14%; for `O=C(C1CCCC1)N1CCC(c2ccnc(Nc3cnccn3)n2)C1` (stereo not drawn) it is 37.81%; for `O=C(NC1CC1)[C@H]1CC[C@@H]2[C@@H](CCN2c2ncc(F)cn2)O1` it is 1.07%.
For the molecule `CCN(CC)S(=O)(=O)CC(=O)Nc1ccsc1`, the INHIBITION turned out to be 64.08%.
With `Cc1cccc(C(=O)N2CCN(C)CC2)c1NC(=O)c1ccncc1`, the INHIBITION is listed as 29.22%.
Next, `CSC(C)(C)CNC(=O)NCc1cccc(-n2cncn2)c1`: 54.29%.
Next, `COc1ccccc1[C@@H]1CN(CC(=O)N2CCCCC2)C[C@H]1C(=O)O`: -36.91%.
`O=C(c1ccc(S(=O)(=O)NC2CCC2)cc1)N1CC[C@H]2CNC[C@H]21`: the INHIBITION came out at -13.8%.
Turning to `CCCN1CCC(C(=O)NCCN(CC)c2ccccc2C)CC1`, the INHIBITION is on record as -5.9%.
Next, `CCN1CC[C@@]2(C(=O)N3CCOCC3)CCN(S(=O)(=O)CC)CC[C@@H]12`: 46.32%.
Take `Cc1cc(NC(=O)c2ccc(CN3CC[C@H](O)C3)cc2)ccc1F`: the INHIBITION is recorded as 82.91%.
On to `CCN1CC(COC(=O)c2cc(C)nn2CC)CC1=O` (stereo not drawn), for which the INHIBITION is reported as 3.46%.
Next, `Cc1nc(N2C[C@H]3CC[C@@H](C2)N3)nc2cc(S(C)(=O)=O)ccc12`: 77.42%; `Cc1nc(C2CCCN2C(=O)Cc2ccc(F)cc2)nc(O)c1C` (stereo not drawn): 46.57%; `Cc1ccc(-c2noc(CN3CC(n4cc(C)cn4)C3)n2)cc1`: -21.39%.
The figure for `CCS(=O)(=O)CC(C)N(C)C(=O)NCCc1cccc(F)c1F` (stereo not drawn) is -4.09%.
Regarding `Cc1cc(NCCCC(F)(F)F)n2nc(C)cc2n1`, the INHIBITION was determined as -2.24%.
